Screen size: about 100,000 compounds; about 770 (0.77%) were called active. The entries come from a sample that favours actives as a whole. Unmarked numbers belong to inactive results. Cut-off read from the data, not from the text of the source: active = inhibition above about 50%; inactive = the rest.

Broadly, the inhibition is the change of the read-out against control, counted positive when it falls.

The assay has as its target Gag-Pol polyprotein (Human immunodeficiency virus type 1 group M subtype B (isolate HXB2)) (UniProt P04585). The assay can be described thus: RNase H inhibition, HIV 1 Gag Pol polyprotein, FRET biochemical assay, screening (AID 372). Conditions: HIV-1 RT RNase H, FRET RNA/DNA substrate fluorescence; at 10 µM; hits give high values.
On to `O=c1c2ccccc2c(-c2ccccc2)nn1Cc1cccc(Br)c1`, for which the inhibition was 15%.
On to `CCOCCOC(=O)C1=C(C)NC2=C(C(=O)CC(c3ccc(OC)cc3)C2)C1c1cccc(OC)c1OC` (configuration not stated), for which the inhibition is 5%.
To `COc1ccc(OCC(=O)N=Nc2c(O)n(C)c3c(C)cccc23)c(Br)c1` belongs 4%.
Take `COC(=O)c1c(NC(=O)Cc2ccccc2)sc(C)c1C`: the inhibition was 24%.
To `O=C(Nc1nnc(CSCc2ccccc2)s1)Nc1ccc(Cl)cc1Cl` belongs 39%.
For `Cc1ccc(C(=O)Nc2ccc(Nc3ccccc3)cc2)cc1[N+](=O)[O-]` the value was 15%; for `O=C(Nc1cccc2ccccc12)c1ccccc1[N+](=O)[O-]`, 5%; for `Cc1ccc2cccc(OS(=O)(=O)c3ccccc3C)c2n1`, 58% (active).
Turning to `Cc1cccc(NC(=S)NC(=O)/C=C/c2ccccc2)c1`, the inhibition is 6%.
On to `Cc1cc(Cl)ccc1OCC(=O)Nc1cc(Cl)c(Cl)cc1Cl`, for which the inhibition is 5%.
To `CCOc1ccc(NC(=O)c2c(NC(=O)c3ccco3)sc3c2CCCC3)cc1` belongs 4%; to `Cc1ccc(N2C(=O)NC(=O)/C(=C/c3ccc(-c4ccc(Cl)cc4Cl)o3)C2=O)cc1`, 36%.
To `COc1ccc(C(=O)Nc2ccc(NC(=O)c3ccc(NC(=O)c4ccc(OC)cc4)cc3)cc2)cc1` belongs 8%; to `Ic1ccc(Nc2nc3ccccc3nc2Nc2ccc(I)cc2)cc1`, 34%.
In the case of `CC(=O)CSc1nc(-c2ccccc2)c(-c2ccccc2)o1`, the inhibition was 50% (active).
For `Cc1cc2nn(-c3ccccc3)nc2cc1NC(=O)/C=C/c1ccccc1`, the inhibition was 12%.
For `O=C(Nc1cccc(Cl)c1)OCCOc1cccc(F)c1` the value was 58% (active); for `CN(c1ccc(C(=O)Nc2ccccc2F)cc1)S(=O)(=O)c1ccccc1`, 9%; for `CC(c1ccccc1)c1nnc(NC(=O)Nc2ccc(Cl)cc2Cl)s1` (configuration not stated), 36%.
To `O=c1[nH]c(-c2ccc(Br)cc2)nc2ccccc12` belongs 13%; to `Cc1cc(C)nc(NS(=O)(=O)c2ccc(NS(=O)(=O)c3ccc4c(c3)C(=O)c3ccccc3-4)cc2)n1`, 15%.
On to `CCOc1ccc(N(CC(=O)Nc2ccc(C)c(C)c2)S(C)(=O)=O)cc1`, for which the inhibition was 4%.
For `Cc1csc(N/N=C/c2cccc(OCc3ccccc3)c2)n1`, the inhibition is 19%.
To `COc1ccc(OC)c(C2NC(=S)NC(C)=C2C(=O)OCCOc2ccccc2)c1` (configuration not stated) belongs 50% (active); to `O=C(O)c1ccc(-c2ccc(/C=C3/SC(=O)N(c4ccccc4)C3=O)o2)cc1`, 15%.
`Oc1cccc(-c2nc(-c3ccccc3)c(-c3ccc(Br)cc3)[nH]2)c1`: the inhibition is 22%.
`Cc1sc(NC(=O)C2C3C=CC(C3)C2C(=O)O)c(C(N)=O)c1C` (configuration not stated): the inhibition is 6%.
For the compound `COc1ccc(OC)c(C(=O)N/N=C/c2ccccn2)c1`, the inhibition was 3%.
As to `O=C(Nc1ccc(NC(=O)c2cccs2)cc1)c1ccccc1`, the inhibition was 5%.
With `COc1cc(/C=C2\NC(=S)NC2=O)ccc1OCc1c(C)no[n+]1[O-]`, the inhibition was 53% (active).
In the case of `COc1ccc2c(c1OC)C(=O)OC2Nc1cccc([N+](=O)[O-])c1` (configuration not stated), the inhibition was 1%.
Regarding `O=C(Nc1ccc(I)cn1)C12CC3CC(CC(C3)C1)C2`, the inhibition was 7%.
Consider `Nc1c(Cl)cc(Br)c2c1C(=O)c1ccccc1C2=O`, for which the inhibition is 6%.
Regarding `Nc1cccc(-c2cc(C(=O)O)c3ccccc3n2)c1`, the inhibition is 0%.
As to `CCC(OC(=O)CN1C(=O)C(=O)c2ccccc21)C(=O)Nc1ccc(S(N)(=O)=O)cc1` (configuration not stated), the inhibition was 12%.
`Oc1ccc(C=Nc2ccc(N=Cc3ccc(O)cc3)cc2)cc1`: the inhibition is 15%.
In the case of `O=C(CCSc1nc2ccccc2s1)Nc1ccccc1C(F)(F)F`, the inhibition was 13%.
On to `CC1=C(C#N)C(=O)NC(=O)/C1=C\c1ccc(-c2ccc(Cl)c(Cl)c2)o1`, for which the inhibition was 50% (active).
`Cc1cccc(OC(=O)c2cccc([N+](=O)[O-])c2)c1`: the inhibition is 6%.
As to `COc1ccccc1CNS(=O)(=O)c1ccc(Cl)cc1`, the inhibition was 0%.
`O=C(Nc1ccc(Cl)c(Cl)c1)OCCOc1ccccc1Cl`: the inhibition was 48%.
For `O=C(/C=C/c1ccccc1)Nc1ccc(-c2nc3cc(NC(=O)/C=C/c4ccccc4)ccc3[nH]2)cc1` the value was 72% (active); for `COc1ccc(-c2ccc(/C=N/n3cnnc3)o2)c([N+](=O)[O-])c1`, 14%.
Turning to `COc1cc(C2NC(=O)NC(C)=C2C(=O)OCc2ccc3c(c2)OCO3)cc(OC)c1OC` (configuration not stated), the inhibition is 9%.
Regarding `Cc1ccc(C)c(NCn2nnc3ccccc32)c1`, the inhibition is 10%.
For `c1ccc(-c2ccc(Oc3cc(-n4cccn4)ncn3)cc2)cc1` the value was 11%.
To `Cc1ccccc1Cn1cc(C=C2C(=O)NC(=O)NC2=O)c2ccccc21` belongs 43%; to `O=C(N/N=C/c1ccccc1[N+](=O)[O-])c1cc(O)cc(O)c1`, 3%.
Take `Cc1ccc2cc(C3=C/C(=C/c4cccc(Br)c4)C(=O)O3)ccc2c1`: the inhibition is 4%.
`CCOC(=O)c1ccc(N2NC(=O)/C(=C/c3cc(I)cc(I)c3O)C2=O)cc1`: the inhibition is 57% (active).
Take `Cc1nc2sccn2c1-c1csc(Nc2ccc([N+](=O)[O-])cc2)n1`: the inhibition is 69% (active).
On to `Cc1ccccc1OCC(=O)Nc1ccc2nn(-c3ccccc3)nc2c1`, for which the inhibition is 8%.
With `CC1CC(=O)C2=C(C1)OC(N)=C(C#N)C2c1ccc(C(F)(F)F)cc1` (configuration not stated), the inhibition is 2%.
For the compound `NS(=O)(=O)c1ccc(Nc2nc(-c3ccccn3)cs2)cc1`, the inhibition was 3%.
Regarding `O=C1c2cccc3ccc(Cl)c(c23)C(=O)N1O`, the inhibition is 90% (active).
To `O=C(Cn1cc(/C=C2/C(=O)NC(=S)N(c3ccccc3F)C2=O)c2ccccc21)Nc1ccccc1` belongs 47%.
Consider `O=C1C=C/C(=N\S(=O)(=O)c2ccc(Cl)cc2)C=C1Cl`, for which the inhibition is 37%.
To `Cc1cc(I)ccc1NC(=O)c1ccc(-c2ccccc2[N+](=O)[O-])o1` belongs 49%.
As for `COc1cccc2c1NC(c1ccc([N+](=O)[O-])cc1)C1CC=CC21` (configuration not stated), the inhibition is 51% (active).
Take `Cc1ccc(-c2nc3ccccc3s2)cc1NC(=O)COc1ccc(Cl)cc1`: the inhibition was 69% (active).
Take `CCOc1ccccc1N(CC(=O)Nc1cccc(Br)c1)S(C)(=O)=O`: the inhibition is 16%.
For the compound `CCOC(=O)C1=C(c2ccccc2)S/C(=C2/C(=S)C(C)(C)N(C(C)=O)c3ccc(OC)cc32)S1`, the inhibition was 22%.
As for `O=C(Cn1c(NCCO)nc2ccccc21)c1cccc2ccccc12`, the inhibition is 21%.
Regarding `COc1ccc(OCCOc2ccc(Br)cc2/C=C2\SC(=S)NC2=O)cc1`, the inhibition is 34%.
With `COc1cccc(N2C(=O)NC(=O)/C(=C/c3ccc(OC)c4ccccc34)C2=O)c1`, the inhibition was 31%.
For `CCOC(=O)c1c2c(n(-c3ccccc3)c1C)C=C(Br)C(=O)C2=O`, the inhibition was 58% (active).
For the compound `Oc1ccc(N=Cc2ccc(O)c(O)c2)cc1`, the inhibition was 70% (active).
For `Cc1ccc(-c2nc3ccccc3o2)cc1NC(=O)COc1ccc(Cl)cc1`, the inhibition is 9%.
With `O=S(NC1CCCCC1)C12CC3CC(CC(C3)C1)C2` (configuration not stated), the inhibition was 2%.
Regarding `CCN1C(=O)/C(=C/c2cc(Cl)cc(Cl)c2OCCOc2ccccc2OC)SC1=S`, the inhibition is 7%.
For `CCN(CC)S(=O)(=O)c1ccc(C(C)(C)C)cc1` the value was 15%; for `Cc1ccc(-c2cc(C(=O)N/N=C/c3ccc([N+](=O)[O-])cc3)[nH]n2)cc1`, 24%.
For `CCOc1ccc(C(=O)Nc2cc(Cl)cc(Cl)c2)cc1Br` the value was 1%; for `COc1cc(/C=N/Nc2nc(N3CCOCC3)nc(N3CCOCC3)n2)cc(OC)c1`, 5%.
With `O=C(Nc1ccc2oc(-c3c(F)c(F)c(F)c(F)c3F)nc2c1)c1ccc(F)cc1`, the inhibition was 13%.
`COc1cc([N+](=O)[O-])cc(/C=C2\C(=O)NC(=O)N(c3ccc(Cl)cc3)C2=O)c1O`: the inhibition was 7%.
As to `CCOC(=O)C1=C(C)N=c2s/c(=C\c3ccc(-c4cc(C)c(C)c([N+](=O)[O-])c4)o3)c(=O)n2C1c1ccc(N(C)C)cc1` (configuration not stated), the inhibition is 56% (active).
As for `Nc1ccc(-c2nc3ccccc3[nH]2)c(N)c1`, the inhibition is 4%.
Turning to `CN(C(=O)c1ccc(Cl)cc1Cl)c1ccccc1`, the inhibition is 1%.
In the case of `Cc1ccc(/C=C2\SC(=S)N(CCC(=O)Nc3ccc(S(N)(=O)=O)cc3)C2=O)cc1`, the inhibition was 57% (active).
As for `COc1cc(NC(=O)C(F)(F)F)c(Cl)cc1NC(=O)c1ccccc1`, the inhibition was 0%.
In the case of `CC(C)Nc1nc(-c2cccnc2)nc2ccccc12`, the inhibition is 8%.
To `COc1ccccc1CC(=O)Nc1ccc(C)c(Cl)c1` belongs 5%; to `COc1ccc(C(=O)Nc2ccc3oc(-c4ccc(OC)c(Cl)c4)nc3c2)cc1Cl`, 30%.
To `CC(=O)ON=C1CC(C)(C)NC(C)(C)C1` belongs 4%.
To `O=C(Nc1nnc(SCc2ccccc2)s1)c1cccc2ccccc12` belongs 3%.
Take `Cc1ccc2nc(/C(C#N)=C/c3ccc(-c4cc([N+](=O)[O-])ccc4O)o3)[nH]c2c1`: the inhibition is 6%.
Consider `O=C(Nc1ccc2oc(-c3ccc(F)cc3)nc2c1)c1cc(Br)ccc1Cl`, for which the inhibition is 2%.
For `COc1cc(/C=N/N=C2/NC(=O)C(CC(=O)Nc3cccc(Cl)c3Cl)S2)ccc1O` (configuration not stated) the value was 5%; for `Cc1ccc(S(=O)(=O)/N=C2/C=C(Sc3nnnn3-c3ccccc3)C(=O)c3ccccc32)cc1`, 43%; for `O=C(c1cccc(F)c1)N1CCN(C(=O)c2cccs2)CC1`, 7%.
To `O=C(COc1ccc(Br)cc1Cl)Nc1ccccc1F` belongs 51% (active).
Regarding `Oc1ccc2c(c1)C1CCCCC1(N1CCCCC1)O2` (configuration not stated), the inhibition was 0%.
Take `O=C(NCc1ccccn1)Nc1ccc(Cl)c(Cl)c1`: the inhibition was 9%.
For the compound `COc1ccc(CNC(=O)N2CCOCC2)cc1`, the inhibition is 20%.
Consider `CC(=O)N(c1ccccc1)C1CC(C)Nc2ccccc21` (configuration not stated), for which the inhibition was 1%.
With `Cc1cc2nc(-c3ccc(NC(=O)c4cccc([N+](=O)[O-])c4C)cc3)oc2cc1C`, the inhibition is 15%.
Consider `O=C(Nc1ccc(-c2nc3ccccc3o2)cc1)c1cccs1`, for which the inhibition is 5%.
Take `Cc1cccc(N2CCN(CN3C(=O)/C(=C/c4ccc(C)o4)SC3=S)CC2)c1`: the inhibition was 2%.
For `COc1cc(N2Cc3ccccc3C2)ccc1/C=C1\C(=O)NC(=O)N(Cc2ccco2)C1=O` the value was 51% (active); for `COC(=N)/C(C#N)=C/c1c(O)n(-c2c(Cl)cccc2Cl)c2ccccc12`, 1%; for `COc1ccc(-n2nc3ccc(NC(=O)c4ccc(I)cc4)cc3n2)cc1`, 51% (active).

The values above are taken from PubChem BioAssay AID372 (MTDP, 2006).
